This is an account of results in PubChem BioAssay.

Experiment [1] in a line: rapamycin-like changes in RPL19A-GFP expression – cell-based, S. cerevisiae, multiplex flow cytometry, primary screen (AID 1862; in the data active = percent of DMSO control GFP below about 86%;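 note: lower values mimic rapamycin by blocking the RPL19A rise seen in DMSO cells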). As to conditions: S. cerevisiae RPL19A-GFP strain, flow cytometry fluorescence, 3 h; at 10 µM; stronger effect = lower value.
The nature of experiment [2]: TOR pathway GLN3 branch reporter MEP2-GFP changes – S. cerevisiae, multiplex flow cytometry, primary screen (AID 1867;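 active = GFP response, as percent of the DMSO control, above the screen-wide mean plus 3 SD, about 139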;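 note: median GFP channel fluorescence of barcode-gated MEP2-GFP cells measured by flow cytometry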). As to conditions: S. cerevisiae MEP2-GFP strain, 3 h, at 10 µM, stronger effect = higher value, 100% means same as DMSO wells. In general terms: Flow cytometry measures light scatter and fluorescence of single cells or particles in a stream.
Experiment [3] in a line: TOR pathway RTG branch CIT2 reporter changes – S. cerevisiae, GFP fusion, multiplex flow cytometry, primary screen (AID 1870;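 active = percent response above a set limit, the screen-wide mean plus 3 SD, cut at about 130% in these data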;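 note: barcoded CIT2-GFP strain pooled with four other GFP strains with rapamycin as positive control; median GFP fluorescence per well over plate mean of DMSO wells so 100% = DMSO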). As to conditions: S. cerevisiae CIT2-GFP expression, 3 h, at 10 µM, stronger effect = higher value.
Experiment [4] can be described thus: TOR pathway LAP4-GFP level changes – S. cerevisiae, multiplex flow cytometry, primary screen (AID 1873;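 active = GFP signal, as percent of the solvent control, above the screen mean plus 3 SD, about 149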). As to conditions: S. cerevisiae LAP4-GFP expression, 3 h, at 10 µM, stronger effect = higher value.
Experiment [5] in a line: yeast AGP1-GFP level changes, GLN3 branch – cell-based, multiplex flow cytometry, S. cerevisiae, primary screen (AID 1887;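 active = GFP signal above the screen-wide mean plus 3 SD, that is over about 124.5% of the solvent control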;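 note: AGP1-GFP fusion strain of S. cerevisiae within a five-strain barcoded multiplex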). As to conditions: 3 h, at 10 µM, stronger effect = higher value.
The nature of experiment [6]: reduced mouse 2C T cell binding to pMHC/ICAM-1 vesicles – MLPCN validation set, flow cytometry, LFA-1/ICAM-1 modulator project, pilot screen (AID 2523).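 For vesicle binding response: mean PE anti-B7-1 fluorescence of CD8+ cells relative to row control; 100% = QL9-loaded vesicles with DMSO vehicle in the same plate row.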 As to conditions: 2C mouse CD8+ T cells, at 7 µM, stronger effect = lower value; double positive events: measured here: CD8+/vesicle+ event percentage.
Experiment [7] addresses Integrin beta-1 (Homo sapiens) + Integrin alpha-4 (Homo sapiens) (UniProt P13612+P05556). In words: alpha4beta1 integrin LIBS antibody binding reduction – U937 cells, HUTS-21 mAb, flow cytometry, validation set, VLA-4 allosteric modulator project, pilot screen (AID 2674;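 active = inhibition above 50%, about 3 SD of the validation set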;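 note: antibody binding induced by the VLA-4 ligand LDV present at three times its Kd; 0% = LDV ligand with antibody and no compound and 100% = antibody without LDV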). As to conditions: HUTS-21 LIBS mAb binding, at 6.7 µM, stronger effect = higher value, binding induced by LDV ligand.

Experiment [8] is described as follows: calorie-restriction mimetic ROS inhibitors, yeast – validation compound set, pilot screen (AID 2706;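 active = superoxide response below 65% of plate, a cut near 3 SD across the whole screen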;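 note: yeast exposed to compound for one week at 30 degrees C before staining; 100% = mean of all compound wells on the same plate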). As to conditions: S. cerevisiae aging, superoxide DHE fluorescence; at 10 µM; stronger effect = lower value.
For experiment [9], the target named is Beta-adrenergic receptor kinase 1 (Homo sapiens) (UniProt P25098). Kind of experiment: GRK2 binders displacing RNA aptamer, biochemical, validation, human GRK2, bead flow cytometry (AID 488806;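 active = aptamer binding inhibition above 30%, about 3 SD of noise from non-fluorescent compounds; inactive = inhibition at or below 30%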). As to conditions: bead-bound GRK2, FAM-aptamer displacement, at 10 µM, stronger effect = higher value.
Chain of Beta-adrenergic receptor kinase 1 (Homo sapiens) (P25098 whole entry, looked up): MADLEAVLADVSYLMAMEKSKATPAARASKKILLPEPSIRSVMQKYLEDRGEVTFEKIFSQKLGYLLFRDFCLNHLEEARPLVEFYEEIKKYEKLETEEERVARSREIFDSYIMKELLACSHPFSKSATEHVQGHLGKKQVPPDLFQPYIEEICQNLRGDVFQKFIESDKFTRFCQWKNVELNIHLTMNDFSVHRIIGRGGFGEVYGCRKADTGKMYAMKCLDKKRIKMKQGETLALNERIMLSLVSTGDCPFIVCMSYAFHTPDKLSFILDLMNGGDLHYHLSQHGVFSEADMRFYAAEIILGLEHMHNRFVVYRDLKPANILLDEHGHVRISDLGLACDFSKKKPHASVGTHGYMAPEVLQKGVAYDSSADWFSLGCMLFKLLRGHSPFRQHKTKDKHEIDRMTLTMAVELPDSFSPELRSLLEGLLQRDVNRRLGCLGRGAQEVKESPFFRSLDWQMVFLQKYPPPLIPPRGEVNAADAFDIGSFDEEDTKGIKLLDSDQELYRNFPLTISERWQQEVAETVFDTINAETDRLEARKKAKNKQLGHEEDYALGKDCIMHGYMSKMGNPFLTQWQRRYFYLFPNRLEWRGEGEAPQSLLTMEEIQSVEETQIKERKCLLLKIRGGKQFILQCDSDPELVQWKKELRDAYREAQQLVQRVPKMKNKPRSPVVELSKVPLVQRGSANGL
In experiment [10] the target is Beta-2 adrenergic receptor (Homo sapiens) (UniProt P07550). In words: agonist-induced loss of surface beta2AR – cell-based, FAP fluorogen, flow cytometry, validation set, pilot screen (AID 504459;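 active = percent response above 42, roughly 3 SD of non-fluorescent test compounds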;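 note: agonist-driven loss of surface beta2AR via internalization measured by FAP dye flow cytometry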). As to conditions: Am2.2-beta2AR cells, at 10 µM, stronger effect = higher value.
Chain of Beta-2 adrenergic receptor (Homo sapiens) (P07550 whole entry, looked up): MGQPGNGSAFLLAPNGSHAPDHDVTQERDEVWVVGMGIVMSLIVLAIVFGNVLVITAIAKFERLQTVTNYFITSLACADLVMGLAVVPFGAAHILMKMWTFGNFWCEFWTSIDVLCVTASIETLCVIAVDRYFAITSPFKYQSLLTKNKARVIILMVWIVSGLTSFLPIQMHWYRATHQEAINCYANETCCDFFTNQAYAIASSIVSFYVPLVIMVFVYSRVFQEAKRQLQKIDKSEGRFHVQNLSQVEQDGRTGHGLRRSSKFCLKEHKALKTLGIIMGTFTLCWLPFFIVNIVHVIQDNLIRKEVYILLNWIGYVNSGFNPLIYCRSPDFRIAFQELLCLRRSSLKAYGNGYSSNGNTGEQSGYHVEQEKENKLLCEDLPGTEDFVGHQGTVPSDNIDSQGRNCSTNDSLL
In experiment [11] the target is AP-2 complex subunit beta (Homo sapiens) (UniProt P63010). Kind of experiment: beta-arrestin/AP2 interaction blockers – biochemical, validation set, GST-AP2 beads, flow cytometry, pilot screen (AID 504541;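 active = inhibition above 54%, about 3 SD of non-fluorescent compounds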;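 note: AP2 carries R879A mutation and is captured from E. coli lysate; bead-bound FITC arrestin peptide fluorescence measuring arrestin peptide binding to AP2; 0% = DMSO wells and 100% = excess unlabeled arrestin peptide control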). As to conditions: FITC arrestin peptide, at 10 µM, stronger effect = higher value, AP2 beta2 appendage fragment, R879A mutant.
Chain of AP-2 complex subunit beta (Homo sapiens) (P63010 whole entry, looked up, the tested form may be a part, one chain of several): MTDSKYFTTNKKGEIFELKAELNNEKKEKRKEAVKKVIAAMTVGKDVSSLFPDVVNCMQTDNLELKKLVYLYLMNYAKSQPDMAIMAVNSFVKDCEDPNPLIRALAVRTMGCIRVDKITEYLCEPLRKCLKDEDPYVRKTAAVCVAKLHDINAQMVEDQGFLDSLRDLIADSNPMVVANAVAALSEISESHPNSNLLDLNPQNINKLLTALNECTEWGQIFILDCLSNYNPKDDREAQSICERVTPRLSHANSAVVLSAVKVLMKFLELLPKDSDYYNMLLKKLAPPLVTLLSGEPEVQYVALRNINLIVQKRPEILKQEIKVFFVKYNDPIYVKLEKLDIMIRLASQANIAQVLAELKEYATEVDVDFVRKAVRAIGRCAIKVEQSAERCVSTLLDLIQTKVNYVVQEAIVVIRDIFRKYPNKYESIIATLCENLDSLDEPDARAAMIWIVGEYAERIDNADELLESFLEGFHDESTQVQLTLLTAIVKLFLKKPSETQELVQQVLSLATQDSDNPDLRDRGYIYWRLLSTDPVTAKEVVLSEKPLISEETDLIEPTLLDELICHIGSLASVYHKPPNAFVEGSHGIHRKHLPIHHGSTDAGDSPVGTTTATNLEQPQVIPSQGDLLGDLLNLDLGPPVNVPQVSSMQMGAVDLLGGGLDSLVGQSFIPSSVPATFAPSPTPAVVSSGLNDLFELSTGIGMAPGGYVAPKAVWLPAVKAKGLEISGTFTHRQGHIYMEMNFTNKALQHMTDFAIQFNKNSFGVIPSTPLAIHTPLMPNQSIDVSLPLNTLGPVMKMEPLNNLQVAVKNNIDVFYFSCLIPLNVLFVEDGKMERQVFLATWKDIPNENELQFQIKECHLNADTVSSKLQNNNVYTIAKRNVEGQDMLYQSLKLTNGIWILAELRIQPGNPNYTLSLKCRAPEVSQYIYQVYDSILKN
Experiment [12] can be described thus: cytosolic pH regulators acting via V-ATPase – S. cerevisiae, pHLuorin, HTS validation (AID 504600; in the data active = response above about 15%;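 note: plate controls were DMSO for no effect and reference compound for full effect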). As to conditions: V-ATPase proton transport, at 10 µM, stronger effect = higher value.
Experiment [13] concerns anti-desmoglein-3 scFv antibody binding to human DSG3. In words: blockers of pathogenic pemphigus antibody–desmoglein-3 binding – biochemical, validation compound set, bead-based, flow cytometry, pilot screen (AID 588368;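 active = binding below the plate cutoff, the plate median minus 3 SD, with a reading above zero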;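 note: signal is the median channel fluorescence of bead-bound GFP antibody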). As to conditions: Protein G beads, DSG3-Fc, scFv-GFP binding, at 10 µM, stronger effect = lower value.
The nature of experiment [14]: Nile Red efflux blockade in pump-expressing yeast – validation compound set, multiplex, phenotypic, pilot screen (AID 588506;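 active = efflux inhibition above 0.42, the validation set average plus 4 SD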;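 note: Nile Red retained in cells so higher fluorescence means more efflux inhibition; 0 = negative control wells and 1 = enniatin B 25 µM full block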). As to conditions: S. cerevisiae pump-expressing triplex, Nile Red efflux flow cytometry; at 10 µM; stronger effect = higher value; the pumps come from Candida albicans.
For experiment [15], the target named is ATP-binding cassette sub-family B member 6 (Homo sapiens) (UniProt Q9NP58). Kind of experiment: blockers of ABCB6-driven porphyrin uptake – K562-ABCB6 cells, flow cytometry, validation set, pilot screen (AID 588550;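 active = inhibition above the screen-wide mean plus 3 SD, about 51%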;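 note: 0% = DMSO wells and 100% = benzethonium chloride 70 µM positive control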). As to conditions: K562-ABCB6 porphyrin accumulation, 1 h, at 10 µM, stronger effect = higher value.
Chain of ATP-binding cassette sub-family B member 6 (Homo sapiens) (Q9NP58 whole entry, looked up): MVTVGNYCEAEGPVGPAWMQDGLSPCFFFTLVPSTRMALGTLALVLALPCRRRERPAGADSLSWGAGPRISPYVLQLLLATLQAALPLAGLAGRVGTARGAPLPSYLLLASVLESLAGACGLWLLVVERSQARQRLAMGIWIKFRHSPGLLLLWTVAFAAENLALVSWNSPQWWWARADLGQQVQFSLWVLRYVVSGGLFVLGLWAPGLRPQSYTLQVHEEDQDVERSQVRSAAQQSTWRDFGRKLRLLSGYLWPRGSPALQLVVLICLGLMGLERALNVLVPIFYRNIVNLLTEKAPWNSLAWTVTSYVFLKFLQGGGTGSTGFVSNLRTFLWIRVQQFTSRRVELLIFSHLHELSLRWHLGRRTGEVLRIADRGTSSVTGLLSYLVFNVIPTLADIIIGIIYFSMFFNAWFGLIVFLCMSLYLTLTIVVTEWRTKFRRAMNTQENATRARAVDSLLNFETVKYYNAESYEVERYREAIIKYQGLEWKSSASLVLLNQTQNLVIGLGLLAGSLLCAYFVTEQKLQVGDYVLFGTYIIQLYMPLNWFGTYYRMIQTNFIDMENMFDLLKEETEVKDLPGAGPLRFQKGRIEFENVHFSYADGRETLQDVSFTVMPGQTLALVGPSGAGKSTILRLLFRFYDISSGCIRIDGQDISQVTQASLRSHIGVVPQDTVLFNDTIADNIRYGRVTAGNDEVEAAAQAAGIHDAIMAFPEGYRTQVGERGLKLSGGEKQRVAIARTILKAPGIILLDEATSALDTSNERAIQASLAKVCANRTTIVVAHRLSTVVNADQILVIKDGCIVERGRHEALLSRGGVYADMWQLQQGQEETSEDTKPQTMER
The nature of experiment [16]: AML differentiation inducers, ER-HoxA9 marrow cells – cell-based, GFP/MAC1 double positive, flow cytometry, validation set, primary screen (AID 588685;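 active = differentiation response of at least 50%, scaled between solvent and reference control, from cells with both markers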;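 note: compound exposure lasts four days before antibody staining and flow analysis; 0% = DMSO wells and 100% = 5 µM fulvestrant positive control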). As to conditions: stronger effect = higher value, normalized: vehicle 0, fulvestrant 100.

Inconclusive results are not listed. Active and inactive are the calls of the source.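 Rule for the calls, unless noted: active = response below a set limit, under 55% cells CD8-positive and vesicle-bound, and CD8 cells' 90th-percentile brightness under 279; inactive = the rest.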

Chain of Integrin beta-1 (Homo sapiens) + Integrin alpha-4 (Homo sapiens) (P05556 whole entry, looked up): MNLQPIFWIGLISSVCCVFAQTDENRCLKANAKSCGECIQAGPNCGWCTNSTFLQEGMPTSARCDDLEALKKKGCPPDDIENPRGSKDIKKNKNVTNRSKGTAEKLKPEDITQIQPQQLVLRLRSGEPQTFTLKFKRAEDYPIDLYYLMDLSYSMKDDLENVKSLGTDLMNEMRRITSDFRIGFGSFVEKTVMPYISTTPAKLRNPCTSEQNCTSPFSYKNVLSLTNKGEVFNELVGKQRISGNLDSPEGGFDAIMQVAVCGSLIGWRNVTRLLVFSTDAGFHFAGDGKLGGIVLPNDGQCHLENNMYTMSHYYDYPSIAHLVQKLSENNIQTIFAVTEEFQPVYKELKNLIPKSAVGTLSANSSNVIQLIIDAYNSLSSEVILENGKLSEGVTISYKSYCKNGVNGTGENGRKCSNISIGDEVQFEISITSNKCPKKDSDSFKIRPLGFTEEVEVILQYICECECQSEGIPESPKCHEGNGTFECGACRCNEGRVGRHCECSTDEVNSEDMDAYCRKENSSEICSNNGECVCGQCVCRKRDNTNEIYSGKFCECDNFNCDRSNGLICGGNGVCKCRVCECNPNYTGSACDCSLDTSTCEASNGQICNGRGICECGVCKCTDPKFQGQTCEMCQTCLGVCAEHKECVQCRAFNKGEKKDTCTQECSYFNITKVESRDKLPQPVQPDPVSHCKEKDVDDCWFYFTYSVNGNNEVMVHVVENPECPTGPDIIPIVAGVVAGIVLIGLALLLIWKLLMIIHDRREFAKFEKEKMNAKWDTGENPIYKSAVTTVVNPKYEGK
Chain of Integrin beta-1 (Homo sapiens) + Integrin alpha-4 (Homo sapiens) (P13612 whole entry, looked up): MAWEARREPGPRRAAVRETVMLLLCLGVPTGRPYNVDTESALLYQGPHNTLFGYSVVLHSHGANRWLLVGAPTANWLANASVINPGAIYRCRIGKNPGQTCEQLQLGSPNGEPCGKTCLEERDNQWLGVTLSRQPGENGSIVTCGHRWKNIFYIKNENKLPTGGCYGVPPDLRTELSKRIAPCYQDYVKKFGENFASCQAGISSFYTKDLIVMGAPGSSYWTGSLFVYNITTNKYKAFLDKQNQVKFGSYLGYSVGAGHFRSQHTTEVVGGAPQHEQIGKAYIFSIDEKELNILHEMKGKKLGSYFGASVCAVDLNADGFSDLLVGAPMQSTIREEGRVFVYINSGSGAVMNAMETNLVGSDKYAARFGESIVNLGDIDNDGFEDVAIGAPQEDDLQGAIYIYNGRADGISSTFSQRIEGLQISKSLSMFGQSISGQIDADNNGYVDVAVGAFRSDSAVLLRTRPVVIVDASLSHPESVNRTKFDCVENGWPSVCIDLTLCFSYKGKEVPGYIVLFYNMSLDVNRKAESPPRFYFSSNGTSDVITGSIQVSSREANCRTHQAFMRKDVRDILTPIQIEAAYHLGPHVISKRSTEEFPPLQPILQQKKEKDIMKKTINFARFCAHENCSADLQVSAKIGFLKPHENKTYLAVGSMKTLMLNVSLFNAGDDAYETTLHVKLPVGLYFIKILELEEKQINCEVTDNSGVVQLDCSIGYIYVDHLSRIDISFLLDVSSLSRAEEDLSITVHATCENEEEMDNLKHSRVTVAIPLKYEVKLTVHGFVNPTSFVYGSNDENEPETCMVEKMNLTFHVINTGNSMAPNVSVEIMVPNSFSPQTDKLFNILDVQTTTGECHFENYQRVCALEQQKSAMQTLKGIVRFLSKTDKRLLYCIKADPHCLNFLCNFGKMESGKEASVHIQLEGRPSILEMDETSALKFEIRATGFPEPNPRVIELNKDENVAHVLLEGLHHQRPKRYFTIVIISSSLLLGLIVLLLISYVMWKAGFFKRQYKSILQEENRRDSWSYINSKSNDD

With `CC(C)c1ccc(NC(=O)CNS(=O)(=O)c2ccc(F)cc2)cc1`, the percent of DMSO control GFP in experiment [1] is 99.3% (inactive). Also, the values for the GFP response vs DMSO in experiment [2] and in experiment [4] were 107% (inactive) and 120% (inactive), respectively. Moreover, the percent response of DMSO control in [3] is 101% (inactive). The GFP response, % of DMSO in [5] was 102% (inactive). The same compound gave a double positive events in experiment [6] of 57.6%. Besides, the vesicle binding response in experiment [6] is 260% (inactive). Also, the inhibition (commonly the change of the read-out against control, counted positive when it falls) in experiment [7] is -3.16% (inactive); in experiment [11], -6.24% (inactive); in experiment [15], 1% (inactive). Further, the superoxide response (% of plate) in experiment [8] is 114% (inactive). The aptamer binding inhibition in experiment [9] is -1% (inactive). Moreover, the response in experiment [10] is -11.4% (inactive); in experiment [12], -3.77% (inactive). Besides, the binding (% of control) in [13] is 100% (inactive). Further, in [14], the efflux inhibition (fraction of control) is -0.1 (inactive). Moreover, the differentiation response in [16] is -13.6% (inactive).
In the case of `O=C(CN1C(=O)/C(=C/c2cccc(Br)c2)SC1=S)Nc1cccnc1`, the percent of DMSO control GFP in [1] is 101% (inactive). Moreover, the results for the GFP response vs DMSO in [2] and in experiment [4] were 105% (inactive) and 109% (inactive), respectively. Also, the percent response of DMSO control in experiment [3] was 101% (inactive). Moreover, the GFP response, % of DMSO in experiment [5] is 109% (inactive). Also, in experiment [6], the double positive events came to 58.9%. In addition, in experiment [6], the vesicle binding response is 59.7% (inactive). Also, the inhibition is -19.9% (inactive) in [7], -4.86% (inactive) in experiment [11] and -10% (inactive) in experiment [15]. Further, in [8], the superoxide response (% of plate) is 102% (inactive). Besides, the aptamer binding inhibition in [9] was 0% (inactive). Moreover, the response in [10] is -8.62% (inactive); in [12] it was 4.59% (inactive). In experiment [13], the binding (% of control) is 99% (inactive). In addition, in [14], the efflux inhibition (fraction of control) is -0.41 (inactive). The differentiation response in experiment [16] was 2.74% (inactive).
As to `COc1ccc(C2OC[C@H]3O[C@H](O)[C@H](NC(C)=O)[C@@H](O)[C@@H]3O2)cc1` (stereo not given in full), in experiment [1], the percent of DMSO control GFP is 99.8% (inactive). Also, the GFP response vs DMSO in experiment [2] was 106% (inactive); in experiment [4] it was 95.9% (inactive). Besides, the percent response of DMSO control in experiment [3] was 97.6% (inactive). For the same compound, the GFP response, % of DMSO in [5] was 97.5% (inactive). The compound further came in with a double positive events in [6] of 76.5%. Further, the vesicle binding response in experiment [6] was 135% (inactive). Moreover, the inhibition is 6.95% (inactive) in experiment [7], 6.9% (inactive) in experiment [11] and 12% (inactive) in experiment [15]. Moreover, the superoxide response (% of plate) in [8] is 98.6% (inactive). In addition, in [9], the aptamer binding inhibition was 0% (inactive). For the same compound, the response was 8.93% (inactive) in [10] and 4.88% (inactive) in experiment [12]. In addition, the binding (% of control) in experiment [13] is 95.3% (inactive). In experiment [14], the efflux inhibition (fraction of control) is -0.04 (inactive). In addition, in experiment [16], the differentiation response was -4.57% (inactive).
As to `CC(=O)N1CCn2c3c(c4cc(C)ccc42)CCCC31` (stereo not given), the percent of DMSO control GFP in experiment [1] is 99.7% (inactive). In addition, the figures for the GFP response vs DMSO in experiment [2] and in [4] were 102% (inactive) and 123% (inactive), respectively. In experiment [3], the percent response of DMSO control is 98.3% (inactive). In addition, in experiment [5], the GFP response, % of DMSO was 111% (inactive). In [6], this compound displayed a double positive events of 62%. The vesicle binding response in experiment [6] was 208% (inactive). Further, the inhibition in experiment [7] was 0.59% (inactive); in experiment [11], 61.1% (active); in [15] it was -1% (inactive). Besides, the superoxide response (% of plate) in experiment [8] is 122% (inactive). Further, in [9], the aptamer binding inhibition is 0% (inactive). Also, the response in experiment [10] was 14.2% (inactive); in [12], 4.65% (inactive). In addition, the binding (% of control) in experiment [13] was 110% (inactive). Further, the efflux inhibition (fraction of control) in experiment [14] is 0.38 (inactive). Moreover, the differentiation response in experiment [16] was -4% (inactive).
For `COc1ccc2[nH]c(CN3CCN(CC(C)C)C(CCO)C3)c(C)c2c1` (stereo not given), in experiment [1], the percent of DMSO control GFP is 98.8% (inactive). Further, the GFP response vs DMSO in experiment [2] and in experiment [4] was 105% (inactive) throughout. Besides, the percent response of DMSO control in [3] was 94.8% (inactive). Further, the GFP response, % of DMSO in experiment [5] is 98% (inactive). In experiment [6], this compound gave a double positive events of 61.7%. In addition, in experiment [6], the vesicle binding response was 231% (inactive). Also, the inhibition in [7] is -3.16% (inactive); in experiment [11] it was -1.65% (inactive); in [15] it was 6% (inactive). In addition, in [8], the superoxide response (% of plate) was 95.8% (inactive). Moreover, the aptamer binding inhibition in experiment [9] is 3% (inactive). Also, the response was -3.42% (inactive) in experiment [10] and 2.28% (inactive) in [12]. For the same compound, the binding (% of control) in experiment [13] is 97.4% (inactive). Moreover, in experiment [14], the efflux inhibition (fraction of control) is -0.06 (inactive). For the same compound, the differentiation response in [16] is -4% (inactive).
